# p53 reactivator = re-activators of mutant p53. H1299 p53-A138V BP100-luciferase reporter, luminescence, 24 h. Potency, µM (top dose mostly 92.2 µM), most hits filed as activators. 320,000 compounds, 0.063% hits. AID 504706; further: nearly all actives have a fitted effect of over 45% in size
#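 H1299 (p53-null), stable ts p53-A138V + BP100-Luc; 1000 cells/well, Opti-MEM/10% FBS; cpd 4 pt, 1:5; 24 h, 37 deg C, 5% CO2; detection reagent 10 min RT; luminescence.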
# RORg inh = inhibitors of mouse ROR gamma transcriptional activity. Potency, µM (doses to about 53.6 µM), hits mostly inhibitors. 310,000 compounds, 5.4% hits. Drosophila S2 Gal4-RORgamma UAS-luciferase reporter, 20 h. P51450; further: nearly all actives have a fitted effect of over 60% in size
#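 Drosophila S2 cells stably expressing Gal4-DBD/mouse RORγ fusion under metallothionein promoter plus UAS-luciferase; compound 1 h, then 700 uM CuSO4 induction for 20 h at ambient temperature; inhibition read as reduced luminescence.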
# Gal4-VP16 FLuc = counter-screen for ROR gamma inhibitors: Gal4-VP16 reporter. Drosophila S2 Gal4-VP16 UAS-luciferase, luminescence, 20 h. Potency, µM (highest dose often 53.6 µM), hits mostly inhibitors. 310,000 compounds, 3.5% hits. AID 2546;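 further: Gal4-VP16 expression switched on by copper sulfate through the metallothionein promoter; nearly all actives have a fitted effect of over 50% in size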
# Six1-Eya2 inh = Six1/Eya2 interaction inhibition; Q15475+O00167; AlphaScreen GST-Six1/His-Eya2 binding, biochemical; stronger effect = lower value; activity change, % (concentration not given with the values); 360,000 compounds, 0.56% hits; in the data active means activity change below about -65%; inconclusive means mostly about -30% to -63%
# Target sequence (O00167 whole entry, looked up): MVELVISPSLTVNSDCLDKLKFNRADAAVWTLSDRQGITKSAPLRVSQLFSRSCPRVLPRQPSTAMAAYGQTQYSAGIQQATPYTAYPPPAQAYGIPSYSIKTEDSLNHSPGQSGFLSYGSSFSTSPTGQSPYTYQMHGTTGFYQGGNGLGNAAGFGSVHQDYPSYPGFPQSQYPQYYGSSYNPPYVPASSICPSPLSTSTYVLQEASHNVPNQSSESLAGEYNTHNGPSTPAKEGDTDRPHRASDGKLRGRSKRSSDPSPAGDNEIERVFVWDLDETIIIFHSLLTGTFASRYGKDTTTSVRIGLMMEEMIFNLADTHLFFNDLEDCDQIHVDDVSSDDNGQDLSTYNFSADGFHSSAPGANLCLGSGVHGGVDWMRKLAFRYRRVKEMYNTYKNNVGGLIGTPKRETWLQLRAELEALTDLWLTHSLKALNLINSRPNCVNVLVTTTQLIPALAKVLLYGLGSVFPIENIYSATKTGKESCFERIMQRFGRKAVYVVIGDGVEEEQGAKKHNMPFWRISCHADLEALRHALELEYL
# Target sequence (Q15475 whole entry, looked up): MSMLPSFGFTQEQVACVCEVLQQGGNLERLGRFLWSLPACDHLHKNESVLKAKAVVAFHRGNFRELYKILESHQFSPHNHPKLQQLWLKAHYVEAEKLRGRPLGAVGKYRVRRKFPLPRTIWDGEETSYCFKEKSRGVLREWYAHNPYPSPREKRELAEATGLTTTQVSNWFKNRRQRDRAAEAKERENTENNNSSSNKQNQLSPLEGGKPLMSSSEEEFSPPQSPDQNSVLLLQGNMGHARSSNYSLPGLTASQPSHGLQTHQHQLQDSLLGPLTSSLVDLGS
#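 GST-Six1 + His-Eya2 (5X stock: 250/500 nM); Tris pH 8.0, 300 mM NaCl, 0.05% BSA, 0.02% Tween 20; GSH donor/Ni acceptor beads; 1 h 37 °C dark; AlphaScreen readout.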
# CtBP-E1A blk = blocks the CtBP interaction with E1A; activity change, % (test concentration not listed); AID 651724; AlphaScreen GST-E1A/His-CtBP binding, 1536-well; stronger effect = lower value; 340,000 compounds, 0.49% hits; in the data active means activity change below about -65%; inconclusive means mostly about -30% to -63%
#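 Homogeneous bead-based format: GST-tagged E1A captured on glutathione donor beads, His-tagged CtBP on nickel acceptor beads; compounds precede bead addition by 2 h at 37 °C.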
# A number is an active result; n = inactive; u = inconclusive; x = no result given; [ ] = another dose, or the depositor's remark. Compounds with a hit are over-represented: about 5.4% of the library has one in this group of screens. Unless noted, the call rests on the fitted dose curve; in most records, active means well fitted curve in the direction sought with a large enough effect; inconclusive means small, poorly fitted or top-dose-only effect, or another doubt; inactive means no such curve, though single readings can be large; an effect the other way counts as inactive or inconclusive.
SMILES,p53 reactivator,RORg inh,Gal4-VP16 FLuc,Six1-Eya2 inh,CtBP-E1A blk
COc1ccc(-c2n[nH]c(=S)n2N)c(OC)c1,n,n,n,n,x
O=[N+]([O-])c1ccccc1/C=N/Nc1nccnc1Cl,n,n,n,n,n
Cc1cc(C)c(C#N)c(SCC(=O)Nc2nnc(-c3ccccc3)s2)n1,n,n,n,n,n
CCC[C@@H]1C[C@@]1(CCC)C(NP(=O)(c1ccccc1)c1ccccc1)c1ccc(Cl)cc1 (stereo partly drawn),x,n,n,x,x
Cc1cc(F)ccc1-c1cc(C(=O)NCc2cccc(C(F)(F)F)c2)[nH]n1,x,x,x,n,n
Cc1nc2n(n1)C(O)c1cc([N+](=O)[O-])ccc1S2 (stereo not drawn),n,n,n,x,x
Oc1c(C(Nc2nc3ccccc3s2)c2ccco2)ccc2cccnc12 (stereo not drawn),u,2.5µM,5.6µM,-73,n
Cc1ccc2nc(-c3ccccc3)c(CN3CCSCC3)n2c1,n,15.8µM,n,n,n
COc1ccc(NC(=O)/C(Cl)=C(/Cl)S(=O)(=O)Cc2ccc(C)cc2)cn1,n,4.5µM,3.2µM,u,u
Cc1nc(=S)c2ccccc2[nH]1,n,10µM,u,n,n
Cc1oc(-c2ccc(-c3ccccc3)cc2)nc1CN1CCN(CC(=O)N(C)C)CC1,n,n,n,n,x
S=C(NCCC1=CCCCC1)NCc1ccco1,u,7.1µM,u,n,n
CN1CCN(c2ncc3nc(-c4ccc(Cl)cc4)c(=O)n(Cc4cccs4)c3n2)CC1,x,n,n,x,x
CC(=O)Nc1ccc(NC(=O)C2CCN(S(C)(=O)=O)CC2)cc1,x,x,x,n,n
Cc1cc(C(=O)Nc2ccccn2)no1,u,n[0.365 µM],x,n,n
O=C(OCc1ccccc1)N1C[C@H](O)[C@H](O)C[C@@H]1c1c(Cl)cccc1Br,x,x,x,n,n
O=C(O)CCC(=O)Nc1nc(-c2ccccc2)cs1,n,n,n,n,n
O=C1CNC(=S)N1Cc1ccccc1,n,n,n,n,n
O=C1NCCCC2c3cc(O)c4ccccc4c3OC12N1CCCCC1 (stereo not drawn),n,10µM,u,x,x
Cc1ccccc1-n1c(C)cc(/C=N/Nc2ccc([N+](=O)[O-])cn2)c1C,n,6.3µM,5.6µM,n,n
CCCCC(=O)NC(=S)Nc1c(C)cc(Br)cc1C,n,5.6µM,u,n,x
CC(=O)CSc1nnc(-c2ccc3c(c2)OCO3)o1,u,13µM,16µM,n,n
O=C(NN1CCCCCC1)c1ccccc1F,x,x,x,n,n
O=C1C=C(c2ccccc2)C(=O)N1Nc1ccccc1,n,4.47µM,5.01µM,n,n
O=C(O)c1cc(O)c2c(c1)[C@@H]([C@H]1c3cc(C(=O)O)cc(O)c3C(=O)c3c(O[C@@H]4O[C@H](CO)[C@@H](O)[C@H](O)[C@H]4O)cccc31)c1cccc(O[C@@H]3O[C@H](CO)[C@@H](O)[C@H](O)[C@H]3O)c1C2=O,n,x,x,u,n
SMILES,p53 reactivator,RORg inh,Gal4-VP16 FLuc,Six1-Eya2 inh,CtBP-E1A blk
O=C(NC(=S)NCCc1ccccc1)C1CCCCC1,u,2.8µM,4µM,n,n
Oc1ccccc1Nc1nc(-c2ccccc2O)nc2ccccc12,n,n,n,n,n
COc1cccc(-c2csc(NNC(=O)c3cccs3)n2)c1,n,2.24µM,10µM,n,x
O=C(NNC(=O)c1ccccc1OCc1ccccc1)c1ccccc1O,u,6.3µM,11µM,n,n
COc1cccc2c1CCc1c-2nc2ccccc2c1C(=O)O,n,u,10µM,n,n
CCCC(=O)Nc1nc(C)c(-c2csc(Nc3ccccc3OC)n2)s1,n,n,n,n,x
C=CCN1C(=O)/C(=C/c2ccc(OC)cc2)S/C1=N/c1nccs1,n,5µM,n,n,n
CN1CCN(NC(=O)c2ccc(Br)c(S(=O)(=O)N3CCOCC3)c2)CC1,n,n,n,n,n

# Source: PubChem (National Center for Advancing Translational Sciences (NCATS))
